Results: PubChem BioAssay (NCATS)
Values without a mark were called inactive. Records with an inconclusive call do not appear. Entries that show only a call come without a potency. Calls of active or inactive are those of the source. Calls come from the whole dose curve; as a rule, active = well fitted curve in the direction sought with a large enough effect; inconclusive = small, poorly fitted or top-dose-only effect, or another doubt; inactive = no such curve, though single readings can be large; an effect the other way counts as inactive or inconclusive.

Columns and labels:
[1] = molecular target: Glutathione peroxidase 1 (Homo sapiens) (UniProt P07203); assay: Primary qHTS Assay for Inhibitors of Recombinant Selenoprotein Glutathione Peroxidase 1 (GPX1) (AID 1845191); note: nearly all actives have a fitted effect of over 65% in size
How it was run: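 GR-coupled assay: compounds preincubated 30 min at room temperature with GPX1, then reaction started with CHP; final 10 nM GPX1, 1 mM GSH, 0.5 mM CHP, 0.5 mM NADPH, 100 nM GR, 0.01% BSA, pH 7.5 Tris buffer. NADPH fluorescence (340/450 nm) read at 0 and 15 min.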

[2] = molecular target: Phospholipid hydroperoxide glutathione peroxidase GPX4 (Homo sapiens) (UniProt P36969); assay: Primary qHTS Assay for Inhibitors of Recombinant Selenoprotein Glutathione Peroxidase 4 (GPX4) (AID 1845192); note: nearly all actives have a fitted effect of over 65% in size; for activity change, negative = inhibition: series mostly up to about 50 µM
How it was run: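 GR-coupled assay: recombinant GPX4 preincubated 30 min with compound at room temperature; final 200 nM GPX4, 1 mM GSH, 0.5 mM cumene hydroperoxide, 0.5 mM NADPH, 100 nM GR, 0.01% BSA, pH 7.5 Tris. NADPH fluorescence (340/450 nm) read at 0 and 15 min.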

[3] = molecular target: Luciferin 4-monooxygenase (Photinus pyralis) (UniProt P08659); assay: Primary firefly luciferase (FLuc) qHTS assay for identification of artifact compounds. (AID 1845220); note: nearly all actives have a fitted effect of over 60% in size; for activity change, negative = inhibition: series mostly up to about 54 µM
How it was run: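 Enzymatic FLuc inhibition assay: compounds pre-exposed to luciferin/ATP (10 uM each) for 15 min, then purified P. pyralis enzyme at 10 nM added. Read-out: luminescence at 5 min.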

[4] = Primary fluorescence-based thiol-reactive (MSTI) qHTS assay for identification of artifact compounds. (AID 1845221); note: nearly all actives have a fitted effect of over 65% in size; note: potency is the fitted concentration of half-maximal effect;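 for activity change, negative = thiol reactive: series mostly up to about 54 µM; thiol-reactive compounds lower the probe fluorescence signal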
How it was run: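 Thiol-reactive compounds detected by quenching of 4 uM MSTI fluorescence (525/598 nm) after 1 h room-temperature dark incubation in PBS pH 7.4, 2% DMSO. qHTS titration; percent inhibition Hill-fitted against Acetyl-MSTI/MSTI controls.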

[5] = test system: Nanoluciferase (engineered Oplophorus gracilirostris luciferase); assay: Primary Nanoluciferase (NLuc) qHTS assay for identification of artifact compounds. (AID 1845222);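 note: NLuc secreted into diluted conditioned medium of S16 cells; series mostly up to about 54 µM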
How it was run: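 S16 cell supernatant NLuc, 1:55; cpds qHTS; 15 min RT dark; Nano-Glo substrate 1:100, 5 min; luminescence; Hill fit of % inhibition.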

[6] = Primary redox qHTS assay for identification of artifact compounds. (AID 1845223)
How it was run: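 Amplex Red (25 uM) and HRP (250 mU/mL) in HBSS, with compounds for 15 min, then 250 uM DTT for 30 min, room temperature, dark. Fluorescence 525/598 nm read; normalized to DMSO and 10 uM DA3003; Hill fit.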

Chain of Phospholipid hydroperoxide glutathione peroxidase GPX4 (Homo sapiens) (P36969 whole entry, looked up): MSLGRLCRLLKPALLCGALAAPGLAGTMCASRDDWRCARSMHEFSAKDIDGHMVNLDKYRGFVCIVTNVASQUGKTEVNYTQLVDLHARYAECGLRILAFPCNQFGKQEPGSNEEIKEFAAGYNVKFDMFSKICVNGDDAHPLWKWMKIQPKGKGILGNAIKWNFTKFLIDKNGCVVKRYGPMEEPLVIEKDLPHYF
Chain of Glutathione peroxidase 1 (Homo sapiens) (P07203 whole entry, looked up): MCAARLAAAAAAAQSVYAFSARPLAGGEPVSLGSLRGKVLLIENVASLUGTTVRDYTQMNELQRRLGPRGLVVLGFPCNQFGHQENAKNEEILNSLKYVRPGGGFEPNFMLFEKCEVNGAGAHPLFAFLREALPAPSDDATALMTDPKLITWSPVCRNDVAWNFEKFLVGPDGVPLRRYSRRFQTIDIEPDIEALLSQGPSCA

Which activity, negative = inhibition [1] does the source give for `CC(=O)O[C@H]1CC[C@@]2(CI)C(=CC[C@@H]3[C@@H]2CC[C@]2(C)[C@@H]([C@H](C)CCCC(C)C)CC[C@@H]32)C1` here?
The activity, negative = inhibition was 1.81% [at 9.52 µM].

And the activity change, negative = inhibition [2]?
Its activity change, negative = inhibition is 1.73% [at 9.73 µM].

What about the activity change, negative = inhibition [3] of the same compound?
Its activity change, negative = inhibition is 3.6% [at 11.6 µM].

What about the activity change, negative = thiol reactive [4] of the same compound?
Its activity change, negative = thiol reactive is -0.863% [at 11.5 µM].

And the activity, negative = inhibition [5]?
Its activity, negative = inhibition is -1.76% [at 11.6 µM].

And the redox activity (% of DA3003) [6]?
The redox activity (% of DA3003) was -3.63% [at 11.5 µM].

What does the source list for `O=S(=O)(NC1CCNCC1)c1cc(S(=O)(=O)c2ccccc2)ccc1C(F)(F)F`?
Potency [1]: inactive; Potency [2]: inactive; Potency [3]: inactive; Potency [4]: inactive; Potency [5]: inactive; Potency [6]: inactive

Which Potency [1] does the source give for `CCN[C@@H]1C[C@H](N)[C@@H](O[C@H]2OC(CN)=CC[C@H]2N)[C@H](O)[C@H]1O[C@H]1OC[C@](C)(O)[C@H](NC)[C@H]1O` here?
The Potency was “inactive”.

And the Potency [2]?
Its Potency is “inactive”.

What about the Potency [3] of the same compound?
The Potency was “inactive”.

And the Potency [4]?
The Potency was “inactive”.

And the Potency [5]?
The Potency was “inactive”.

What about the Potency [6] of the same compound?
Its Potency is “inactive”.

With `CC1CCC2C(C)(C)CC(C)(CO)C2(O)C1C(=O)O` (centres undefined) as the compound, how does the Potency [1] read?
The Potency was “inactive”.

And the Potency [2]?
Its Potency is “inactive”.

What about the Potency [3] of the same compound?
Its Potency is “inactive”.

What about the Potency [4] of the same compound?
The Potency was “inactive”.

What about the Potency [5] of the same compound?
Its Potency is “inactive”.

What about the Potency [6] of the same compound?
Its Potency is “inactive”.

With `C/C=C/C1=CC2=C(CO1)C(=O)[C@](C)(O)[C@H](OC(=O)c1c(O)cc(OC)c(O)c1C)C2` as the compound, how does the Potency [1] read?
The Potency was “inactive”.

And the Potency [2]?
Its Potency is “inactive”.

What about the Potency [3] of the same compound?
Its Potency is “inactive”.

What about the Potency [4] of the same compound?
The Potency was 1.03 µM (active).

What about the Potency [5] of the same compound?
Its Potency is “inactive”.

And the Potency [6]?
Its Potency is “inactive”.

With `C(#Cc1cccc(CN2CCOCC2)c1)CCN1CCCCC1` as the compound, how does the Potency [1] read?
Its Potency is “inactive”.

And the Potency [2]?
Its Potency is “inactive”.

What about the Potency [3] of the same compound?
Its Potency is “inactive”.

And the Potency [4]?
The Potency was “inactive”.

What about the Potency [5] of the same compound?
The Potency was “inactive”.

And the Potency [6]?
Its Potency is “inactive”.

Which Potency [1] does the source give for `CCOC(=O)Nc1nc2ccccc2[nH]1` here?
Its Potency is “inactive”.

What about the Potency [2] of the same compound?
The Potency was “inactive”.

And the Potency [3]?
The Potency was “inactive”.

What about the Potency [4] of the same compound?
Its Potency is “inactive”.

What about the Potency [5] of the same compound?
Its Potency is “inactive”.

What about the Potency [6] of the same compound?
The Potency was “inactive”.

For `O=C(CCCCc1ccc2ccccc2c1)C(F)(F)F`, which Potency [1] is on record?
The Potency was “inactive”.

What about the Potency [2] of the same compound?
The Potency was “inactive”.

What about the Potency [3] of the same compound?
The Potency was “inactive”.

And the Potency [4]?
The Potency was “inactive”.

What about the Potency [5] of the same compound?
Its Potency is “inactive”.

What about the Potency [6] of the same compound?
The Potency was “inactive”.

For `CCC(C)(O)C(O)C(=O)OCc1ccc(O[C@@H]2O[C@H](CO)[C@@H](O)[C@H](O)[C@H]2O)cc1` (some centres undefined), which Potency [1] is on record?
Its Potency is “inactive”.

What about the Potency [2] of the same compound?
Its Potency is “inactive”.

What about the Potency [3] of the same compound?
Its Potency is “inactive”.

And the Potency [4]?
Its Potency is “inactive”.

And the Potency [5]?
The Potency was “inactive”.

What about the Potency [6] of the same compound?
The Potency was “inactive”.

Which results are given for `CC(=O)[C@@H]1CC[C@]2(C(=O)O)CC[C@]3(C)C(CCC4[C@@]5(C)CC[C@H](O)C(C)(C)C5CC[C@]43C)C12` (some centres undefined)?
Potency [1]: inactive; Potency [2]: inactive; Potency [3]: inactive; Potency [4]: inactive; Potency [5]: inactive; Potency [6]: inactive

Which Potency [1] does the source give for `C/C(=C\CO)CC/C=C(\C)C(=O)O[C@H]1[C@H](OC2OC=C(C(=O)O)C3CCC(C)(O)C23)O[C@H](CO)[C@@H](O)[C@@H]1O` (some centres undefined) here?
Its Potency is “inactive”.

What about the Potency [2] of the same compound?
The Potency was “inactive”.

What about the Potency [3] of the same compound?
Its Potency is “inactive”.

And the Potency [4]?
The Potency was 11.6 µM (active).

And the Potency [5]?
The Potency was “inactive”.

And the Potency [6]?
The Potency was “inactive”.

Which results are given for `CC(CCC1C(C(=O)O)=CC(=O)CC1(C)C)O[C@@H]1O[C@H](CO)[C@@H](O)[C@H](O)[C@H]1O` (some centres undefined)?
Potency [1]: inactive; Potency [2]: inactive; Potency [3]: inactive; Potency [4]: 5.85 µM (active); Potency [5]: inactive; Potency [6]: inactive

Which Potency [1] does the source give for `CCn1cc(C2=NOC(C(=O)Nc3c(C)n(C)n(-c4ccccc4)c3=O)C2)c(C)n1` (centres undefined) here?
The Potency was “inactive”.

And the Potency [2]?
The Potency was “inactive”.

And the Potency [3]?
Its Potency is “inactive”.

What about the Potency [4] of the same compound?
The Potency was “inactive”.

And the Potency [5]?
Its Potency is “inactive”.

And the Potency [6]?
Its Potency is “inactive”.

For `Cc1cc(C)c(S(=O)(=O)N(Cc2ccc(-c3cccc(S(C)(=O)=O)c3)cc2)Cc2ccc(C(F)(F)F)o2)c(C)c1`, which Potency [1] is on record?
Its Potency is “inactive”.

And the Potency [2]?
The Potency was “inactive”.

And the Potency [3]?
The Potency was “inactive”.

What about the Potency [4] of the same compound?
The Potency was “inactive”.

And the Potency [5]?
The Potency was “inactive”.

And the Potency [6]?
The Potency was “inactive”.

Which results are given for `CC(C)(O)CNc1nc(Nc2ccnc(C(F)(F)F)c2)nc(-c2cccc(C(F)(F)F)n2)n1`?
Potency [1]: inactive; Potency [2]: inactive; Potency [3]: inactive; Potency [4]: inactive; Potency [5]: inactive; Potency [6]: inactive

With `CCCC(N[C@@H](C)C(=O)N1[C@H](C(=O)O)C[C@@H]2CCCC[C@@H]21)C(=O)OCC` (some centres undefined) as the compound, how does the Potency [1] read?
Its Potency is “inactive”.

And the Potency [2]?
The Potency was “inactive”.

And the Potency [3]?
The Potency was “inactive”.

What about the Potency [4] of the same compound?
The Potency was “inactive”.

What about the Potency [5] of the same compound?
Its Potency is “inactive”.

What about the Potency [6] of the same compound?
Its Potency is “inactive”.

For `CCC(C)(O)C(O)C(=O)OCc1ccc(O[C@@H]2O[C@H](CO)[C@@H](O)[C@H](O)[C@H]2O)c(OC)c1` (some centres undefined), which Potency [1] is on record?
The Potency was “inactive”.

What about the Potency [2] of the same compound?
The Potency was “inactive”.

What about the Potency [3] of the same compound?
The Potency was “inactive”.

What about the Potency [4] of the same compound?
Its Potency is “inactive”.

What about the Potency [5] of the same compound?
The Potency was “inactive”.

What about the Potency [6] of the same compound?
The Potency was “inactive”.

Which results are given for `C=C1C(O[C@@H]2O[C@H](CO)[C@@H](O)[C@H](O)[C@@H]2O)CC2C(C)(C)C(O)CCC2(C)C1CC/C(C)=C\CO` (some centres undefined)?
Potency [1]: inactive; Potency [2]: inactive; Potency [3]: inactive; Potency [4]: inactive; Potency [5]: inactive; Potency [6]: inactive

Which Potency [1] does the source give for `CCCCN(CCCC)C(=O)CN1C[C@H](c2ccc3c(c2)OCO3)[C@@H](C(=O)O)[C@@H]1c1ccc(OC)cc1` here?
The Potency was “inactive”.

What about the Potency [2] of the same compound?
The Potency was “inactive”.

What about the Potency [3] of the same compound?
The Potency was “inactive”.

What about the Potency [4] of the same compound?
The Potency was “inactive”.

And the Potency [5]?
Its Potency is “inactive”.

And the Potency [6]?
The Potency was “inactive”.
